# L3MBTL1 inh = qHTS Assay for the Inhibitors of L3MBTL1. Lethal(3)malignant brain tumor-like protein 1 (Homo sapiens), Q9Y468. AlphaScreen L3MBTL1–H3K9me1 peptide binding. Potency, µM (top dose mostly 57.1 µM), for inactives: top-dose activity, negative = inhibition, usual class: inhibitors. hit rate 0.66% among 230,000. AID 485360, 2010; note: % is set by controls: 0 for no effect and ±100 for the full control effect; nearly all actives have a fitted effect of over 60% in size
#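 AlphaScreen assay: L3MBTL1 (50 nM final) was preincubated 30 min at room temperature with biotinylated H3(1-15)K9me1 peptide (75 nM final), then 30 min with library compounds; streptavidin donor and nickel chelate acceptor beads (10 ug/mL final) added, 30 min dark.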
# JMJD2A Tudor inh = qHTS Assay for Inhibitors of JMJD2A-Tudor Domain; Lysine-specific demethylase 4A (Homo sapiens), O75164; AlphaScreen JMJD2A-Tudor / H3K4me3 peptide binding; Potency, µM (highest dose often 114 µM), for inactives: top-dose activity change, negative = inhibition, most hits filed as inhibitors; hit rate 4.4% among 390,000; AID 504339, 2011; note: % is set by controls: 0 for no effect and ±100 for the full control effect; nearly all actives have a fitted effect of over 50% in size
# Target sequence (O75164 whole entry, looked up, the tested form may be a part): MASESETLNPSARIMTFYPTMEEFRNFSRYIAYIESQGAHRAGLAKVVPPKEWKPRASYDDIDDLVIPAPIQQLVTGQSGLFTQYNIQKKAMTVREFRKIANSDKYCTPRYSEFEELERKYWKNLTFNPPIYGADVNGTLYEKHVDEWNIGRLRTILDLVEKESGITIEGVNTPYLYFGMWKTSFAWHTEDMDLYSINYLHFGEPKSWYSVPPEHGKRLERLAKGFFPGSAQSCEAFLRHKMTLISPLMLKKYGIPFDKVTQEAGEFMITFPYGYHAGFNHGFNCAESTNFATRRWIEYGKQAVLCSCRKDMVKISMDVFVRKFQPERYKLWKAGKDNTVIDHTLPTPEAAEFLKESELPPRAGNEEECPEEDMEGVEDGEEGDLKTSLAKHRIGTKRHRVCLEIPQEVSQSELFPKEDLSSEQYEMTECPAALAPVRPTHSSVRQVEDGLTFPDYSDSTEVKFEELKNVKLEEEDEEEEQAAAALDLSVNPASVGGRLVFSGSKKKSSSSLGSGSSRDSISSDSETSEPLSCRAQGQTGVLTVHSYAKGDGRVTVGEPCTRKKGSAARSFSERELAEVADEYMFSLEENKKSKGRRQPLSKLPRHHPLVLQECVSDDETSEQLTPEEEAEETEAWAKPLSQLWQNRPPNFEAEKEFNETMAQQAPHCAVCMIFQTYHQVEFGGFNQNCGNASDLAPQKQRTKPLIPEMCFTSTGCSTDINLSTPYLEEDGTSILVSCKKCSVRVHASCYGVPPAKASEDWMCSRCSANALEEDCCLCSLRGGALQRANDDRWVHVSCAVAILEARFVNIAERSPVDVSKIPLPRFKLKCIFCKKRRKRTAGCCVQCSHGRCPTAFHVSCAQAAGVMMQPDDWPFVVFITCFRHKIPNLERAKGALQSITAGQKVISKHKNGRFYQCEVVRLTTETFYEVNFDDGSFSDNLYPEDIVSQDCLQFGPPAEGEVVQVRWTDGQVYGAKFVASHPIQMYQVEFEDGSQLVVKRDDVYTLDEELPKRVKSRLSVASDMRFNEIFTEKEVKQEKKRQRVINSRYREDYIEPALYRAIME
# HP1b binding inh = HTS for Inhibitors of HP1-beta Chromodomain Interactions with Methylated Histone Tails; Chromobox protein homolog 1 (Homo sapiens), P83916; AlphaScreen HP1-beta / biotin-H3K9me3 peptide binding; Potency, µM (series often up to 114 µM), inactives show top-dose activity change, negative = inhibition, most hits filed as inhibitors; hit rate 0.56% among 390,000; note: nearly all actives have a fitted effect of over 70% in size
#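 HP1-beta protein (50 nM final) preincubated 30 min at room temperature with biotinylated H3(1-18)K9me3 peptide (50 nM) in PBS pH 7.4, 0.01% Tween-20, then compound added for 30 min. AlphaScreen streptavidin donor/nickel chelate acceptor beads (10 ug/mL final), 30 min dark, luminescence read.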
# G9a inh = qHTS Assay for Inhibitors of Histone Lysine Methyltransferase G9a | G9a H3K9 monomethylation, AlphaScreen, 2 h | Potency, µM (titrated, usually from 102 µM), without a hit: at the top dose activity, negative = inhibition, hits mostly inhibitors | hit rate 8.8% among 350,000 | AID 504332, 2011; note: % is set by controls: 0 for no effect and ±100 for the full control effect; nearly all actives have a fitted effect of over 75% in size
#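 AlphaScreen detection with an anti-monomethyl H3K9 antibody quantified product after a 2 h room-temperature reaction containing 500 nM biotinylated H3K9 peptide, 20 µM SAM and 20 nM enzyme, which had been preincubated 15 min with compound.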
# BAZ2B inh = qHTS Assay for Inhibitors of BAZ2B; Bromodomain adjacent to zinc finger domain protein 2B (Homo sapiens), Q9UIF8; AlphaScreen BAZ2B-H3K14Ac peptide displacement; Potency, µM (doses to about 114 µM), for the others: top-dose activity change, negative = inhibition, usual class: inhibitors; hit rate 4.4% among 360,000; note: % is set by controls: 0 for no effect and ±100 for the full control effect; nearly all actives have a fitted effect of over 60% in size
#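 Inhibition is scored as reduced AlphaScreen emission. The BAZ2B/b-H3(5-23)K14Ac complex (50 nM each) in PBS pH 7.4, 0.01% Tween-20 meets compound (up to 110 uM) for 30 min at RT before bead addition.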
# Active calls of the source: *; ? = inconclusive; . = no result given; ! = a repeat was not active; [ ] = another dose, or the depositor's remark. This is a sample that favours compounds with a hit; in the whole collection about 11% have one here. Calls come from the whole dose curve; as a rule, active = well fitted inhibition curve with a large enough effect; inconclusive = small, poorly fitted or top-dose-only effect; inactive = no such curve, though single readings can be large or run the other way. Potency is the fitted concentration of half-maximal effect.
SMILES,L3MBTL1 inh,JMJD2A Tudor inh,HP1b binding inh,G9a inh,BAZ2B inh
Nc1ncnc2c1ncn2[C@@H]1O[C@H](CNC(=O)[C@H](N)Cc2cscn2)[C@@H](O)[C@H]1O,8%,-26%,18%,.,.
O=C(O)c1cccc(N=C2NC(=O)C(CO)(CO)S2)c1,-1%,-5%,32%,?,-6%
CCOC(=O)C1CCN(Cc2ccc3ccccc3c2)CC1,-6%,56µM*,?,?,?
COc1ccc(C2Nc3ccccc3NC3=C2C(=O)CC(C)(C)C3)cc1O (centres undefined),-4%,13µM*,-5%,-16%,-1%
COc1ccc(-c2cc(-c3nc4ccccn4c3NCc3ccccc3)ccc2OC)cc1,?,32µM*,?,.,.
CCSc1nc(N)c(C#N)c(-c2ccccc2Cl)c1C#N,.,1%,59%,16µM*,11%
O=C1C(F)=CC(COC(c2ccccc2)(c2ccccc2)c2ccccc2)OC1n1cc(F)c(=O)[nH]c1=O (centres undefined),.,50µM*,-13%,.,.
CC(C)CC(=O)N(Cc1ccccc1)S(=O)(=O)c1ccc2c(c1)oc(=O)n2C,.,-2%,77%,14%[59 µM],23%
Cc1cccc(NC(=S)NNC(=O)COc2ccc(Cl)cc2Cl)c1,-3%,-19%,5%,8.9µM*,-7%
COC(=O)c1ccc(N2NC(=O)/C(=C/c3ccc(OC)c(OC)c3)C2=O)cc1,-6%,-22%,6%,?,-3%
CCOC(=O)[C@H](CCc1ccccc1)N[C@@H](C)C(=O)N1CCC[C@H]1C(=O)O,8%,50µM*!,23%,-15%,-6%
O=C1CC(c2ccco2)=Nc2ccccc2N1,-21%,-15%,14%,?,-2%
C#CCOCCOCCOCCNc1nc(N2CCOCC2)nc(N2CCN(C(=O)[C@H](CCCCN)n3cc(CN)nn3)CC2)n1,11%,-28%,7%,.,.
COc1ccc(OC)c(N(CC(=O)NCc2ccccc2)S(=O)(=O)c2ccccc2)c1,.,-8%,31%,?,-15%
Cc1ccc(NC(=O)n2ncc3c(C)cccc32)c(C)c1,.,4%,15%,-21%,-9%
Cc1ccc(NC(=O)C(=O)NCC(c2cccnc2)N2CCN(Cc3ccccc3)CC2)cc1 (centres undefined),.,-4%,57%,-23%[59 µM],0%
CCn1c(SCC(=O)N2CCN(c3ccc(Cl)cc3)CC2)nc2ccccc2c1=O,1%,-32%,-19%,2µM*,50µM*
O=C(CCCn1c2ccccc2c(=O)c2ccccc21)Nc1ccc(F)cc1Cl,.,2%,22%,4%[59 µM],4%
CSc1ccc(CCNC(=O)CCCn2c(=O)c3cccn3c3ccccc32)cc1,.,?,-1%,14µM*,-31%
O=C(CCN1CCCCC1)NNC(=S)NC(=O)c1ccc(Br)cc1,?,?,11%,11µM*,?
COc1ccc(NC(=O)CN2CCCCC2)cc1S(=O)(=O)N1CCCCC1,-1%,2.5µM*,?,.,.
COc1cc(C(=O)O)ccc1OCc1ccncc1,-11%,1%,31%,45µM*,-19%
CCOC(=O)c1[nH]c(C)c(/C(O)=C2\C(=O)C(=O)N(CCCN3CCOCC3)C2c2cccnc2)c1C (centres undefined),3%,-15%,35%,22µM*,-8%
CCc1n(CC(O)COC2CCCCC2)c2ccccc2[n+]1C (centres undefined),7%,-5%,23%,.,?
Cc1nn(C(=O)c2ccc(Br)cc2)c(C)c1S(=O)(=O)N1CCOCC1,.,?,24%[57 µM],?,0%
SMILES,L3MBTL1 inh,JMJD2A Tudor inh,HP1b binding inh,G9a inh,BAZ2B inh
CCn1cc(C(=O)Nc2ccccc2C(=O)OC)cn1,.,-7%,35%,.,.
COc1ccc(Cl)cc1Nc1nnc(-c2ccncc2)s1,.,?,103%,-13%,?
CC(=O)c1cccc(NS(=O)(=O)c2ccc3[nH]c4c(c3c2)CCCCC4)c1,.,?,-21%,16µM*,-37%[57.1 µM]
CNC(=O)c1c(C)noc1C,-27%,-7%,35%,-1%,-5%
O=C(CCN1CCOCC1)c1ccc(N2CCCCC2)cc1,2%,-32%,30%,1%[0.501 µM],7%
CCCS(=O)(=O)NCCc1csc2nc(-c3ccc(OC)cc3)nn12,.,-12%,29%,9%[59 µM],0%
CC(=O)Nc1ccc(NC(=O)CSc2ccc3nnc(-c4cccnc4)n3n2)cc1,.,-15%,36%,32µM*,-9%
Cc1c(C)n(CC(O)CN2CCN(C)CC2)c2ccccc12 (centres undefined),.,-31%,4%[57 µM],?,-35%
Cc1c(Cl)cccc1NC(=O)CSc1ncccc1C(=O)Oc1ccccc1Cl,.,-2%,21%,-4%[59 µM],1%
COc1ccc2oc(=N)c(C(=O)Nc3ccc(Cl)cc3)cc2c1,-2%[2.29 µM],-11%,48%,6%[0.501 µM],6%
COc1ccc([N+](=O)[O-])cc1/C=N/NC(=O)Cc1ccccc1,0%,-25%,25%,20%,0%
CC(C)(C)NS(=O)(=O)c1ccc2[nH]c3c(c2c1)CCCCC3,.,?,?,71µM*,45µM*
Cc1ccnc(NC(c2cccc(O)c2)c2ccc3ccc(C)nc3c2O)c1 (centres undefined),.,?,-25%,11µM*,?
O=C(CCCn1c(=O)c2cccn2c2cccnc21)Nc1ccccc1C(F)(F)F,.,-19%,16%,-6%[59 µM],-9%
CN1C(C(=O)c2ccccc2)=C(NC(=O)c2ccc(F)cc2)c2ccccc2S1(=O)=O,.,-13%,15%,-32%[59 µM],-20%
CCCn1c(SCC(=O)NCc2ccc(F)cc2)n[nH]c1=O,3%,45µM*,-14%,2%,-13%
CCN(Cc1ccccc1)Cc1c(F)cccc1F,9%,20µM*,?,?,.
CCCCCCCC/C=C\CCCCCCCC(=O)O,.,89µM*,86%,28%[59 µM],-23%
CN=C(N)NCCC[C@H](N)C(=O)O,0%,-16%,33%,?,-10%
Cc1ccc2c(c1C)NC(C)CC2C (centres undefined),-7%,-8%[11.4 µM],-13%,14µM*,?
CCC(C)N(C(=O)COC(=O)c1cc([N+](=O)[O-])ccc1N1CCOCC1)C1CCS(=O)(=O)C1 (centres undefined),-5%,-16%,5%,-2%,11%
COCc1c(Br)c(C)nc(OCC(=O)N/N=C/c2ccco2)c1C#N,.,-27%,27%,?,89µM*

# Screening results from PubChem BioAssay.
